# Laboratory results: PMC4081100, “A DNA-binding-site landscape and regulatory network analysis for NAC transcription factors in Arabidopsis thaliana”
# Experiments:
# Assay in all cases: universal protein binding microarray (PBM); transcription factors of Arabidopsis thaliana; high values mean tight binding
# [1] = target: T1, GST-ANAC092(1-176) (Arabidopsis thaliana, UniProt Q9FKA0 1-176); settings: protein: recombinant; tags: GST; chain copies: 2; dsDNA, one strand shown
# T1 sequence: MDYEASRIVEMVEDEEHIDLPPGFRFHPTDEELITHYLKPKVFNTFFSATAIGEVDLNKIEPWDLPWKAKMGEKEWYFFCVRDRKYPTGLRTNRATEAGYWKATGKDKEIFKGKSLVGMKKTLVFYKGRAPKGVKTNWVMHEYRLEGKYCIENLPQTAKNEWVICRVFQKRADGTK
# Summary of the method: (§1)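 Protein amounts were determined by A280 or anti-GST western blot after glutathione–Sepharose 4B purification of GST-tagged proteins induced in cells, with zinc acetate included for zinc-finger proteins. Duplicate runs at 200 to 500 nM final were done on custom all-10-mer Agilent 4 × 180K arrays made double-stranded by primer extension. The normalised enrichment score (E-score) over gapped and ungapped 8-mers is the measure of binding.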
# [2] = target: GST-NTL6(1-168) (Arabidopsis thaliana, UniProt Q9SCK6 1-168); settings: protein: recombinant; tags: GST; chain copies: 2; dsDNA, one strand shown
# Summary of the method: as §1
# [3] = target: T2, GST-ANAC055(1-171) (Arabidopsis thaliana, UniProt Q9LDY8 1-171); settings: protein: recombinant; tags: GST; chain copies: 2; dsDNA, one strand shown
# T2 sequence: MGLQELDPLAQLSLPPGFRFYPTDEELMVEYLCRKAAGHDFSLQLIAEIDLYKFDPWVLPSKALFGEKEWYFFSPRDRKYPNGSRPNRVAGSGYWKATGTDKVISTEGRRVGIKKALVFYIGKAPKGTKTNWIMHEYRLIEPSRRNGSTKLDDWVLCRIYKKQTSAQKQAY
# Summary of the method: as §1
# [4] = target: T3, GST-ATAF1 NAC domain (Arabidopsis thaliana, UniProt Q39013 7-158); settings: protein: recombinant; tags: GST; chain copies: 2; dsDNA, one strand shown
# T3 sequence: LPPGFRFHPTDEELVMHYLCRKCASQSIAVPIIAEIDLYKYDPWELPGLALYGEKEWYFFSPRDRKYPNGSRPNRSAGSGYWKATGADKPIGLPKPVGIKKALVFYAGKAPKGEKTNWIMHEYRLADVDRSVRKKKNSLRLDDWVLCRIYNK
# Summary of the method: as §1
# [5] = target: T4, GST-ANAC092(1-285) full length (Arabidopsis thaliana, UniProt Q9FKA0 1-285); settings: protein: recombinant; tags: GST; chain copies: 2; dsDNA, one strand shown
# T4 sequence: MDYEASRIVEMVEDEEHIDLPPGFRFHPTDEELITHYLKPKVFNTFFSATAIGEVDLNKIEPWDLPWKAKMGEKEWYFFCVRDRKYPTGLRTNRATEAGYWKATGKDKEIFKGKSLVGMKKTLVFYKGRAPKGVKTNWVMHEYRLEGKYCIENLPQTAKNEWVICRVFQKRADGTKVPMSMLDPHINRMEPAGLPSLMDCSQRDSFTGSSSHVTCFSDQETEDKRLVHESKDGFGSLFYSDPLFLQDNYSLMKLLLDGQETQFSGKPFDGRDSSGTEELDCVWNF
# Summary of the method: as §1
# [6] = target: T5, GST-NST2(1-184) (Arabidopsis thaliana, UniProt Q9M274 1-184); settings: protein: recombinant; tags: GST; chain copies: 2; dsDNA, one strand shown
# T5 sequence: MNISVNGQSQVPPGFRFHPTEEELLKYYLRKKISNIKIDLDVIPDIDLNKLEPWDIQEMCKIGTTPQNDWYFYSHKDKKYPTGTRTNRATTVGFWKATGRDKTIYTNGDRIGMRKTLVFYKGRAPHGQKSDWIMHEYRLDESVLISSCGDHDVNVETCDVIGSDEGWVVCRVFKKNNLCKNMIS
# Summary of the method: as §1
# [7] = target: T6, GST-NTL8 NAC domain (Arabidopsis thaliana, UniProt Q9XIN7 14-156); settings: protein: recombinant; tags: GST; chain copies: 2; dsDNA, one strand shown
# T6 sequence: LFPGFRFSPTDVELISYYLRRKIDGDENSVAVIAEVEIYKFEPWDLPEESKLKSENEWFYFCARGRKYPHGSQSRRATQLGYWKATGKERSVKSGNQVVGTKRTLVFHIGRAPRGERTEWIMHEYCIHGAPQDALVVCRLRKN
# Summary of the method: as §1
# [8] = target: T7, GST-SND1(1-203) (Arabidopsis thaliana, UniProt Q9LPI7 1-203); settings: protein: recombinant; tags: GST; chain copies: 2; dsDNA, one strand shown
# T7 sequence: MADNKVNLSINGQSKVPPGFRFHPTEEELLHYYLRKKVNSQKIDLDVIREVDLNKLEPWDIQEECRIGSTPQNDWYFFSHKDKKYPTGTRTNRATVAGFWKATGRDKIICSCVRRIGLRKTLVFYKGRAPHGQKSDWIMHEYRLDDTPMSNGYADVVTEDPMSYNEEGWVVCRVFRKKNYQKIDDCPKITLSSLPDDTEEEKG
# Summary of the method: as §1
# [9] = target: T8, GST-VND3 NAC domain (Arabidopsis thaliana, UniProt Q9FH59 12-162); settings: protein: recombinant; tags: GST; chain copies: 2; dsDNA, one strand shown
# T8 sequence: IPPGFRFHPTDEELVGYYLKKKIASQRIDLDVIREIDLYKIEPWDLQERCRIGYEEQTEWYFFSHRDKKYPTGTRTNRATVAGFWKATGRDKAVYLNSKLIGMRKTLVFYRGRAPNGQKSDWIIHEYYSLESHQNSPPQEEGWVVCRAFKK
# Summary of the method: as §1
# [10] = target: GST-WRKY1(266-371) (Arabidopsis thaliana, UniProt Q9SI37 266-371); settings: protein: recombinant; tags: GST; dsDNA, one strand shown
# Summary of the method: as §1
# [11] = target: T9, GST-NAP(1-166) (Arabidopsis thaliana, UniProt O49255 1-166); settings: protein: recombinant; tags: GST; chain copies: 2; dsDNA, one strand shown
# T9 sequence: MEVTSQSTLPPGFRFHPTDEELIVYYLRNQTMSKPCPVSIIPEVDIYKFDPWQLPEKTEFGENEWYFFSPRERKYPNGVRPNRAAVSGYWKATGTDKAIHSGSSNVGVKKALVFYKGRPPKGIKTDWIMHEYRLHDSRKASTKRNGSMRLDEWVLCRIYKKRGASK
# Summary of the method: as §1
# [12] = target: T10, GST-VND7 NAC domain (Arabidopsis thaliana, UniProt Q9C8W9 9-158); settings: protein: recombinant; tags: GST; chain copies: 2; dsDNA, one strand shown
# T10 sequence: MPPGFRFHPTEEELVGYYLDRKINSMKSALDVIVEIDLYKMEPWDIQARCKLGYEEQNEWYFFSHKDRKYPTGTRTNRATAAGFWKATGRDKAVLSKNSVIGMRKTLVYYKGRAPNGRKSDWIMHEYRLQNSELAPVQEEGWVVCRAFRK
# Summary of the method: as §1
# [13] = target: T11, GST-ANAC019 NAC domain (Arabidopsis thaliana, UniProt Q9C932 14-162); settings: protein: recombinant; tags: GST; chain copies: 2; dsDNA, one strand shown
# T11 sequence: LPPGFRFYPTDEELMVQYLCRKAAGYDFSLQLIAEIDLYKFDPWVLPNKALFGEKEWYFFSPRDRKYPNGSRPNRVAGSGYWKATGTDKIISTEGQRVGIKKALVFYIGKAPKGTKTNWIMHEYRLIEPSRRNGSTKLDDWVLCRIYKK
# Summary of the method: as §1
# Chain of GST-NTL6(1-168) (Q9SCK6 1-168): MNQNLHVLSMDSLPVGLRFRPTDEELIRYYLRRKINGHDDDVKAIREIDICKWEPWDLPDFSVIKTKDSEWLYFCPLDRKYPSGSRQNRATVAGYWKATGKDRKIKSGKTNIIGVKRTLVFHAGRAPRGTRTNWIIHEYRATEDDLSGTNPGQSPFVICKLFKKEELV
# Chain of GST-WRKY1(266-371) (Q9SI37 266-371): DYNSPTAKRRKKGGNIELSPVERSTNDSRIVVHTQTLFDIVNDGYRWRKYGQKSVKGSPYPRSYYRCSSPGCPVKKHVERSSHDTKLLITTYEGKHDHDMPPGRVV
Sequence,binding signal [1],binding signal [2],binding signal [3],binding signal [4],binding signal [5],binding signal [6],binding signal [7],binding signal [8],binding signal [9],binding signal [10],binding signal [11],binding signal [12],binding signal [13]
TTAAGGAA,0.11 E-score,0.48 E-score,0.0521 E-score,0.0827 E-score,0.131 E-score,0.139 E-score,0.293 E-score,0.39 E-score,0.24 E-score,0.0668 E-score,,,
AATGCGTA,0.371 E-score,,0.0991 E-score,0.142 E-score,0.387 E-score,0.212 E-score,,0.414 E-score,0.148 E-score,,0.183 E-score,0.118 E-score,
ACGCTACT,0.385 E-score,,0.226 E-score,0.288 E-score,0.425 E-score,0.314 E-score,0.0894 E-score,0.394 E-score,0.241 E-score,0.092 E-score,0.236 E-score,,0.123 E-score
CTTTACGC,0.294 E-score,,,,0.302 E-score,0.193 E-score,,0.408 E-score,0.0839 E-score,,0.081 E-score,0.137 E-score,0.0905 E-score
AATACTTA,,0.405 E-score,0.162 E-score,0.254 E-score,0.104 E-score,0.0916 E-score,0.0845 E-score,0.0985 E-score,0.187 E-score,,,0.0602 E-score,0.135 E-score
ACGTTACA,0.354 E-score,,0.157 E-score,0.244 E-score,0.404 E-score,0.222 E-score,,0.362 E-score,0.217 E-score,,0.23 E-score,0.153 E-score,
AATTACGC,0.17 E-score,,0.155 E-score,0.18 E-score,0.243 E-score,0.199 E-score,,0.428 E-score,0.119 E-score,,0.144 E-score,0.13 E-score,
ATACGCCA,0.455 E-score,,0.22 E-score,0.331 E-score,0.455 E-score,0.283 E-score,0.0758 E-score,0.398 E-score,0.192 E-score,,0.201 E-score,0.247 E-score,
GCACGCTA,0.445 E-score,,0.117 E-score,,0.474 E-score,0.173 E-score,,0.409 E-score,0.111 E-score,,,0.0845 E-score,0.207 E-score
CCACGCTA,0.405 E-score,,,,0.432 E-score,0.219 E-score,0.0925 E-score,0.329 E-score,0.0665 E-score,,,,0.155 E-score
AGGGAAAC,0.0845 E-score,0.115 E-score,,0.0887 E-score,0.071 E-score,,0.482 E-score,0.0839 E-score,0.0608 E-score,,0.14 E-score,,0.0754 E-score
GTCAAGTA,,,0.0988 E-score,0.136 E-score,0.186 E-score,,,0.0698 E-score,0.137 E-score,0.417 E-score,,,
ATTAAGTA,0.0822 E-score,0.441 E-score,0.182 E-score,0.215 E-score,0.144 E-score,0.231 E-score,,0.267 E-score,0.131 E-score,,,,
CCGTCAAA,,,,,,,,0.148 E-score,0.0953 E-score,0.409 E-score,,,0.164 E-score
AAGGAATC,0.172 E-score,0.42 E-score,,0.0816 E-score,0.251 E-score,0.0867 E-score,0.328 E-score,0.292 E-score,0.0823 E-score,,,,
CCAAGCAA,0.31 E-score,0.309 E-score,0.0877 E-score,0.0528 E-score,0.356 E-score,0.295 E-score,0.0676 E-score,0.405 E-score,0.119 E-score,,,,0.147 E-score
